Bioassay records from PubChem.
TROY signal inh: blocks TROY-dependent signaling in reporter cells. Q293 LMP1-TROYcd NF-kB luciferase reporter, 4 h. inhibition, % at 10 µM. 360,000 tested, 0.98% active. AID 1347056;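 active = compounds whose plate-normalised and pattern-corrected inhibition of the luciferase reporter signal at the single screening dose is 50% or more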
LGR2 antag: Drosophila LGR2 receptor signaling inhibition; HEK293 LGR2, CRE-luciferase, bursicon-stimulated, 4 h; inhibition, % at 9.99 µM; 380,000 tested, 0.35% active;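 active = drop in luminescence signal, shown as inhibition above about 50% in the replicate tests, limit read from the data, passing the limit was not always enough; inconclusive = probably only some replicates passing the limit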;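 also: agonist challenge used bursicon conditioned medium at about half maximal strength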
EBV LMP1 NFkB: Epstein-Barr LMP1 NF-kappaB reporter inhibition. 350,000 tested, 0.69% active. LMP1-induced NF-kappaB luciferase reporter cells, luminescence. inhibition, % at 12.5 µM. AID 504558; in the data active = inhibition above about 41%; inconclusive = no clear call, values can overlap the other calls;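 also: 0% = neutral control wells and 100% = reference inhibitor control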
HSF1 inh: HSF1 inhibition; NIH3T3-HGL HSE-luciferase, MG132-induced, luminescence 8 h; hits give low values; activity change, negative = inhibition, % at 7.5 µM (by protocol); 300,000 tested, 0.77% active;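 active = more than half of replicate wells show activity change below -50%, luminescence cut by over half; inconclusive = some wells, but at most half, below -50%; inactive = no replicate well below -50%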;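 also: luciferase reports HSF-1 transcriptional activity via heat shock element; 0% = median of DMSO wells and -100% = zero luminescence signal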
HSF1 activator: increases HSF-1 driven luciferase reporter signal. NIH3T3-HGL HSF-1 luciferase reporter, MG132, 8 h; 100% = twice DMSO control signal. activation, % at 9 µM. 300,000 tested, 1.7% active. AID 504408;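 active = mean replicate activation of at least 50% with a set share of replicates each reaching 50%; inconclusive = only one of those two conditions met; inactive = mean below 50% and too few replicates reaching it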;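 also: 0% = median of the neutral control wells and 100% = twice that signal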
TWEAK Fn14 block: TWEAK-Fn14 signaling inhibition; TWEAK-stimulated Fn14 reporter cells, luciferase luminescence, 8 h; inhibition, % at 10 µM; 360,000 tested, 2% active; AID 1159606; in the data active = inhibition above about 50%
* = called active by the depositor; ? = inconclusive; nt = no result shown; ! = a repeat was not active. Hits are enriched below; roughly 3.6% of the tested compounds scored in any of these assays.

SMILES	TROY signal inh	LGR2 antag	EBV LMP1 NFkB	HSF1 inh	HSF1 activator	TWEAK Fn14 block
O=[N+]([O-])c1ccccc1Nc1ccccc1[N+](=O)[O-]	8.0	-4.4	5.2	nt	nt	7.5
O=C(C[C@@H]1CC[C@@H](NS(=O)(=O)c2ccc(F)cc2)[C@@H](CO)O1)NCc1ccccc1F	nt	4.5	nt	nt	nt	nt
CCOc1cc(/C=N/O)cc(Br)c1OCC	17.0	nt	9.2	5.1	7.9	9.6
C[C@@H]1CN([C@H](C)CO)C(=O)c2cc(C3=CCCC3)cnc2O[C@H]1CN(C)C(=O)Nc1cccc(F)c1	nt	-6.8	nt	nt	nt	nt
C[C@@H]1CN([C@@H](C)CO)C(=O)c2cc(NC(=O)Nc3ccc4c(c3)OCO4)ccc2O[C@@H](C)CCCCO[C@@H]1CN(C)C(=O)C1CCCCC1	nt	19.1	nt	nt	nt	nt
O=C(NCc1ccncc1)[C@@H]1N[C@@H]2c3ccc(/C=C/c4ccccc4)c(=O)n3C[C@@H]2[C@H]1CO	nt	4.4	nt	nt	nt	nt
CS(=O)(=O)N1CCN(c2ccnc3cc(Cl)ccc23)CC1	21.1	3.4	7.0	-2.8	25.6	67.0*
CCC(=O)N1CCN(c2ccnc3cc(Cl)ccc23)CC1	14.4	4.8	24.0	-9.4	5.1	-12.0
O=C(NCCC1=CCCCC1)c1coc(=O)c(Br)c1	9.2	nt	-52.6	22.1	26.9	92.1*
COc1ccc(NC(=O)C2Cc3c(-c4ccccc4Oc4ccccc4)ccnc3O2)cc1OC (configuration not stated)	42.7	29.6	nt	nt	nt	63.4*
Brc1cccc(CSc2nnc(-c3ccncc3)o2)c1	24.4	34.4	70.8*	nt	nt	62.5*
C/C=C/c1ccc2c(c1)O[C@@H](CN(C)C(=O)CC)[C@@H](C)CN([C@@H](C)CO)S2(=O)=O	nt	4.8	nt	nt	nt	nt
Nc1ccc2nc(SCc3ccc([N+](=O)[O-])cc3)sc2c1	-19.4	-32.4	-19.1	57.1	98.4*	-3.2
C[C@@H]1CN([C@H](C)CO)C(=O)c2cccc(NC(=O)c3cnccn3)c2O[C@H]1CN(C)C(=O)Nc1ccccc1	nt	-8.0	nt	nt	nt	nt
CC(C)OC(=O)N(C)C[C@H]1OCc2ccccc2-c2ccccc2C(=O)N([C@H](C)CO)C[C@@H]1C	nt	0.9	nt	nt	nt	nt
CCC(=O)OCCNc1cc(Sc2nc3ccccc3s2)c2nonc2c1[N+](=O)[O-]	8.9	33.5	33.6	31.4	84.8*	17.7
COCC#Cc1cnc2c(c1)C(=O)N([C@H](C)CO)C[C@H](C)[C@@H](CN(C)C(C)=O)O2	nt	-9.6	nt	nt	nt	nt
Cc1ccc(NC(=O)c2ccc3nc[nH]c3c2)c(O)c1	-57.0	-45.2	-14.2	17.9	66.4*	0.2
CC(C)(C)c1nc(SCC(=O)Nc2ccc(N3CCOCC3)cc2)c2ccccc2n1	0.1	nt	8.1	27.3	58.4*	21.3
COc1ccc(C2=Nn3c(nnc3-c3ccccc3F)SC2)cc1OC1CCCC1	40.8	-85.8	54.5*	nt	nt	11.8
Cc1cc(NC(=O)c2cccs2)ncc1NC(=O)C(C)(C)C	51.5*	19.8	-4.0	-22.1	-27.7	46.7
Oc1ccc(/C=N/Nc2nccnc2Cl)c(O)c1	-49.0	nt	33.3	2.3	-7.0	-19.0
CCc1nnc(NC(=O)c2ccc(S(=O)(=O)N3CCc4ccccc4C3)cc2)s1	5.2	-6.9	2.3	-0.6	-12.8	4.2
CCOc1cc(C2NN=C(c3ccccc3)S2)ccc1OCc1ccccc1Cl (configuration not stated)	-39.1	nt	-20.4	37.5	53.4*	9.7
O=S1(=O)C=C(SCCN2CCCCC2)c2ccccc21	-12.8	nt	12.1	-4.3	1.8	-22.1
SMILES	TROY signal inh	LGR2 antag	EBV LMP1 NFkB	HSF1 inh	HSF1 activator	TWEAK Fn14 block
CCOc1cc(/C=C2/SC(=S)N(CC3CCCO3)C2=O)ccc1O (configuration not stated)	-25.7	-7.2	8.0	28.2	72.7*	12.7
O=[N+]([O-])c1ccc(-c2nc(Nc3cccc(O)c3)c3ccccc3n2)cc1	82.3*	-3.9	-15.8	15.7	10.1	80.4*
CC(=O)c1ccc(N(C(=O)c2ccco2)C(C(=O)NC2CCCC2)c2ccc(N3CCOCC3)cc2)cc1 (configuration not stated)	9.0	-40.8	14.4	34.5	69.0*	-2.3
O=C(Nc1nc(-c2ccc(Cl)s2)cs1)c1cccs1	-32.4	nt	-9.7	20.5	41.9	34.2
COc1ccc(OC)c2c1sc(=NC(=O)C1CCCCC1)n2C	-8.9	-14.5	5.2	0.9	8.7	-7.3
CCN(CC)CCCN(Cc1cc2cc3c(cc2[nH]c1=O)OCCO3)C(=O)Nc1ccccc1	78.0*	nt	-14.7	-12.6	-22.2	36.9
C#CC(=O)N(c1cc(OC)ccc1OC)C(C(=O)NC1CCCC1)c1cccs1 (configuration not stated)	12.7	nt	73.1*	-90.1*	-91.0	46.6
COC(=O)c1ccc(CN2CCN(CCC(C)C)C(CCO)C2)cc1 (configuration not stated)	1.6	11.6	-2.3	-10.3	10.1	-10.4
OCc1ccc(O)c2ncccc12	-2.9	nt	-14.3	-53.7*	-58.2	14.1
C/C(=N\OC(=O)c1ccc(F)cc1)c1ccc(F)c(F)c1	-73.6	nt	8.2	19.9	53.7*	-2.1
CCNC(=O)C[C@H]1CC[C@@H]2[C@@H](COc3ccc(NC(=O)Nc4ccccc4F)cc3C(=O)N2C)O1	nt	1.3	nt	nt	nt	nt
CCN(CC)CCOC(=O)c1ccc(NC(=O)CCCN2C(=O)S/C(=C/c3ccc(OC)cc3)C2=S)cc1	45.0	nt	17.3	-46.3	-46.8	72.5*
COc1ccc2c3c(n(C)c2c1)[C@@H](CO)N(C(=O)Nc1ccc(F)cc1)CC31CN(S(=O)(=O)c2cccs2)C1	nt	23.1	nt	nt	nt	nt
CC(=O)c1csc(COc2ccc(Cl)cc2)n1	-27.1	nt	-17.8	24.3	61.2*	24.3
Cc1ccc(S(=O)(=O)Nc2ccc3c(c2)C(=O)N([C@H](C)CO)C[C@H](C)[C@H](CN(C)CC2CCCCC2)OCCCC[C@H](C)O3)cc1	nt	11.2	nt	nt	nt	nt
CC(C)NC(=O)N[C@@H]1CC[C@@H](CCNS(=O)(=O)c2ccc(Cl)cc2)O[C@@H]1CO	nt	2.9	nt	nt	nt	nt
C[C@@H]1CCCCO[C@@H](CN(C)C(=O)NC2CCCCC2)[C@H](C)CN([C@H](C)CO)C(=O)c2cc(NS(=O)(=O)c3ccccc3)ccc2O1	nt	4.0	nt	nt	nt	nt
Cc1nnc(Sc2cc(NCCO)c([N+](=O)[O-])c3nonc23)s1	4.9	-0.6	-2.0	116.9	153.4*	12.7
CC1=CC(C)(C)Nc2ccc(OC(=O)CN3C(=O)c4cccc5cccc(c45)C3=O)cc21	5.1	-22.3	2.4	3.2	-4.6	51.9*
